# Several values for one entry are separate records, joined by “and”; a condition that tells them apart may be missing. Identical values can stand only once. Results filed as inconclusive are left out. A call without a number means that no potency is given here. Activity calls are given as the source filed them. The call rests on the fitted dose curve.
# Tests used:
# [1] = Confirmatory qHTS to identify inhibitors of SARS-CoV-2 cell entry (AID 1645844); further: nearly all actives have a fitted effect of over 45% in size
# Outline: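 Luminescence entry read-out after 48 h: spike-pseudotyped MLV particles (Wuhan-Hu-1, 19-aa C-terminal truncation) added to compound-pretreated (1 h) HEK293-ACE2 cells; Data were normalised to bald PP and spike PP wells.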
# [2] = Cytotoxicity counterscreen for inhibitors of SARS-CoV-2 cell entry (AID 1645845); further: nearly all actives have a fitted effect of over 50% in size
# Outline: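 ATP-content luminescence (ATPLite 1step, 15 min RT) read after 48 h compound exposure of Expi293F cells stably expressing human ACE2; normalized to cells-only wells and media-only wells.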
# [3] = Primary qHTS to identify inhibitors of SARS-CoV-2 cell entry (AID 1645846); conditions: activity change, negative = inhibition: at 57.1 µM (top of the series) unless noted; further: nearly all actives have a fitted effect of over 45% in size
# Outline: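 Inhibition of spike-mediated entry was scored in human ACE2-transfected Expi293F cells. Particles were MLV-pseudotyped with Wuhan-Hu-1 S carrying a 19-aa C-terminal deletion; signal was luciferase after two days, scaled between spike PP and fusion-protein-free PP.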
# Potency means the concentration at half of the fitted maximal effect.
compound,measurement,setting,value
COc1cc2nccc(Oc3ccc(NC(=O)C4(C(=O)Nc5ccc(F)cc5)CC4)cc3)c2cc1OC,Potency,[1],2.15 µM (active)
same,Potency,[2],inactive
O=C1NS(=O)(=O)c2ccccc21,Potency,[2],inactive
CCCCC(CC)COC(=O)/C=C/c1ccc(OC)cc1 (stereo unspecified),Potency,[2],inactive
same,"activity change, negative = inhibition",[3],-3.29%
CC1=C(C/C=C(\C)CCC[C@H](C)CCC[C@H](C)CCCC(C)C)C(=O)c2ccccc2C1=O,Potency,[2],inactive
same,Potency,[3],inactive
COc1ccccc1-c1cccc(-c2c(O)c3cc(C#N)c(Cl)cc3[nH]c2=O)c1,Potency,[2],inactive
same,"activity change, negative = inhibition",[3],-22.8%
CN1[C@@H]2CC[C@H]1CC(OC(=O)C(O)c1ccccc1)C2 (stereo partly specified),Potency,[2],inactive
same,"activity change, negative = inhibition",[3],-6.45%
COc1ccc(OC)c(-c2nnc3ccc(-c4ccc(OC)c(O[C@@H]5CCOC5)c4)nn23)c1,Potency,[2],inactive
Cn1cc(-c2[nH]c3cc(NC(=O)[C@H](N)C4CCCCC4)cc4c3c2C=NNC4=O)cn1,Potency,[2],15.8 µM (active)
same,Potency,[3],8.91 µM (active)
NC(=O)c1ccc(I)c([N+](=O)[O-])c1,Potency,[2],inactive
same,"activity change, negative = inhibition",[3],-6.13%
Cn1cncc1[C@@](N)(c1ccc(Cl)cc1)c1ccc2c(c1)c(-c1cccc(Cl)c1)cc(=O)n2C,Potency,[2],inactive
same,"activity change, negative = inhibition",[3],-13%
CCOC(=O)[C@@H](N)CCC(=O)N[C@@H](CSCc1ccccc1)C(=O)N[C@@H](C(=O)OCC)c1ccccc1,Potency,[2],inactive
same,"activity change, negative = inhibition",[3],0.458%
CC1=NN(c2ccccc2)C(=O)C1,Potency,[2],inactive
same,"activity change, negative = inhibition",[3],0.769% and -7.18%
CC(C)(C)NCC(O)c1ccc(O)c(CO)c1 (stereo unspecified),Potency,[2],inactive
same,Potency,[3],inactive
COc1cc2c(cc1OC)CN(CCc1ccc(NC(=O)c3cccc4c(=O)c5cccc(OC)c5[nH]c34)cc1)CC2,Potency,[2],inactive
same,"activity change, negative = inhibition",[3],-26.4%
c1ccc2[nH]ccc2c1,Potency,[2],inactive
same,Potency,[3],inactive
COc1ccccc1O,Potency,[2],inactive
same,Potency,[3],inactive
CC(C)(N)C(=O)N[C@H](COCc1ccccc1)C(=O)N1CCC2(CC1)CN(S(C)(=O)=O)c1ccccc12,Potency,[2],inactive
CNC(=O)c1cc(Oc2ccc(NC(=O)Nc3cc(C(C)(C)C)nn3-c3ccc4ncccc4c3)c(F)c2)ccn1,Potency,[2],inactive
C#CC(C)(CC)OC(=O)c1ccccc1C(=O)O (stereo unspecified),Potency,[2],inactive
same,"activity change, negative = inhibition",[3],3.66%
Cn1c2cc(S(C)=O)sc2c2cnn(Cc3cccc(N)c3)c(=O)c21 (stereo unspecified),Potency,[2],inactive
same,"activity change, negative = inhibition",[3],-23.3%
CN1C(=O)C(Cc2c[nH]c3ccccc23)NC1=S (stereo unspecified),Potency,[2],inactive
same,Potency,[3],inactive
CS(=O)(=O)Oc1ccc2c(NC(N)=O)c(C(=O)c3ccc(Cl)cc3Cl)oc2c1,Potency,[2],inactive
same,Potency,[3],inactive
CC(C)c1onc(-c2c(Cl)cccc2Cl)c1COc1ccc(/C=C/c2cccc(C(=O)O)c2)c(Cl)c1,Potency,[2],inactive
same,Potency,[3],inactive
CCCOC(=O)c1ccc(O)cc1,Potency,[2],inactive
same,Potency,[3],inactive
O=C(NCCS(=O)(=O)c1ccc(C(F)(F)F)cn1)c1ccc(Cl)cc1,Potency,[2],inactive
CCN(CC)CCCCNc1nc2cc(Cl)c(Cl)cc2nc1-c1ccc(-c2cccs2)s1,Potency,[2],inactive
C#Cc1cccc(Nc2ncnc3cc(OC)c(OCCCCCCC(=O)NO)cc23)c1,Potency,[2],10 µM (active)
same,Potency,[3],inactive
COc1cc2ncnc(-n3nc(-c4ccccn4)nc3N)c2cc1OC,Potency,[2],inactive
same,"activity change, negative = inhibition",[3],-6.12%
Cc1cnc(Nc2ccc(OCCN3CCCC3)cc2)nc1Nc1cccc(S(=O)(=O)NC(C)(C)C)c1,Potency,[2],25.1 µM (active)
same,Potency,[3],22.4 µM (active)
O=C1C(Cl)=C(NCCN2CCOCC2)C(=O)c2ncccc21,Potency,[2],28.2 µM (active)
same,Potency,[3],11.2 µM (active)
O=C(Nc1cccnc1)N1CCC(Cc2cccc(Oc3ccc(C(F)(F)F)cn3)c2)CC1,Potency,[2],20 µM (active)
NC(=O)C1CCCc2c1[nH]c1ccc(Cl)cc21 (stereo unspecified),Potency,[2],inactive
same,Potency,[3],inactive
CCc1c(C)[nH]c2c1C(=O)C(CN1CCOCC1)CC2 (stereo unspecified),Potency,[2],inactive
same,Potency,[3],inactive
COc1nc(C)cnc1NS(=O)(=O)c1cccnc1-c1ccc(-c2nnco2)cc1,Potency,[2],inactive
same,Potency,[3],inactive
COc1ccc(CC2SC(=O)NC2=O)cc1C(=O)NCc1ccc(C(F)(F)F)cc1 (stereo unspecified),Potency,[2],inactive
same,"activity change, negative = inhibition",[3],-1.76%
CCCCn1c(=O)n(Cc2ccccc2F)c(=O)c2[nH]c(Cc3ccc(NC(C)=O)cc3)nc21,Potency,[2],inactive
same,Potency,[3],inactive
CN1CCN(c2c(F)cc3c(=O)c(C(=O)O)cn4c3c2OCN4C)CC1,Potency,[2],inactive
same,Potency,[3],inactive
CC1(O)CC(c2nc(-c3ccc4ccc(-c5ccccc5)nc4c3)c3c(N)nccn23)C1 (stereo unspecified),Potency,[2],inactive
same,"activity change, negative = inhibition",[3],-23.9%
CC(C)(C)c1nnc(NS(=O)(=O)c2ccccc2)s1,Potency,[2],inactive
same,Potency,[3],inactive
NC(CO)C(=O)NNCc1ccc(O)c(O)c1O (stereo unspecified),Potency,[2],inactive
same,Potency,[3],inactive
CC(C)OC(=O)C1=CN(C(=O)c2ccc(F)c(F)c2)CC(C)(C)c2c1[nH]c1ccccc21,Potency,[2],inactive
same,"activity change, negative = inhibition",[3],-3.59%
Clc1ccccc1CN1CCc2sccc2C1,Potency,[2],inactive
same,Potency,[3],inactive
CC1(C)CCC(c2ccc(Cl)cc2)=C(CN2CCN(c3ccc(C(=O)NS(=O)(=O)c4ccc(N[C@H](CCN5CCOCC5)CSc5ccccc5)c(S(=O)(=O)C(F)(F)F)c4)cc3)CC2)C1,Potency,[2],inactive
same,Potency,[3],inactive
CN(C(=O)C(Cl)Cl)c1ccc(OC(=O)c2ccco2)cc1,Potency,[2],inactive
same,Potency,[3],inactive

# From PubChem BioAssay (NCATS)
